Source: paper PMC4552634, “A New Set of Chemical Starting Points with Plasmodium falciparum Transmission-Blocking Potential for Antimalarial Drug Discovery” (PLoS ONE, 2015)
Out of some 13,000 compounds screened, about 3,200 (25%) showed an effect of 50% or more. The list shows a part of the results.

tested on: P. falciparum stage V gametocytes; set-up: BacTiter-Glo ATP luminescence viability of purified stage V gametocytes in 384-well plates, per cent inhibition versus DMSO; details: 48 h, 5 µM; inhibitor

SMILES | % Inhibition [%]
Cc1c(NC(=O)COc2ccc(Cl)cc2C(=O)c2cc(F)cc(C(F)(F)F)c2)ccc2ncsc12 [TCMDC-138907] | 4.382
CC(C)(C)c1ccc(Cn2c(=N)n(CC(=O)c3ccc(-c4ccccc4)cc3)c3ccccc32)cc1 [TCMDC-124030] | 98.24
CCOc1ccc2nc(C)cc(NN=Cc3cccc([N+](=O)[O-])c3)c2c1 [TCMDC-142049] | 64.63
Cc1cc(=O)[nH]c(-n2nc(C)cc2NC(=O)C(c2ccccc2)c2ccccc2)n1 [TCMDC-124945] | 2.872
O=C(NCCc1ccc(O)cc1)n1c2ccccc2c2ccccc21 [TCMDC-138166] | -0.5781
CC[C@H](N=C(Nc1ccc(C#N)cc1O)Nc1cccc(Cl)c1Cl)c1ccccc1 [TCMDC-140225] | 74.86
COc1ccc(NC(=O)CCNc2cc(C)nc(NCc3ccccc3C)n2)cc1 [TCMDC-134899] | 34.68
O=c1cc(NCCCCNCc2cccc(Cl)c2)[nH]c2ccccc12 [TCMDC-139311] | -48.31
Oc1ccc(CCCNc2nc(NCc3cccc4ccccc34)nc(NC3CCNCC3)n2)cc1 [TCMDC-133392] | 57.4
CCOC(=O)c1ccc(N2CCN(CCCNC(=O)/C(=C/C=C/c3cc4cc(Cl)c(Cl)cc4[nH]3)OC)CC2)cc1 [TCMDC-139306] | -53.61
CC(C)C(C(=O)Nc1ccc2c(c1)OCO2)c1ccc(Cl)cc1 (stereo not drawn) [TCMDC-125398] | 78.19
CS(=O)(=O)c1ccc(CCNCc2ccc(-c3ccc(CN(C(=O)C4CC(=O)c5ccccc54)C4CCN(Cc5ccccc5)CC4)cc3)nc2)cc1 (centres unmarked) [TCMDC-141605] | 41.88
O=C(Cc1c[nH]cn1)Nc1cccc(-c2ccc(-c3nc4cc(F)ccc4[nH]3)s2)c1 [TCMDC-136953] | 5.637
CC(C)CNCc1cccc(-c2cccc(CN(C(=O)NC3CCCCC3)C3CCN(Cc4ccccc4)CC3)c2)c1 [TCMDC-140627] | 95.46
Cc1cc(NCCCN2CCCC2=O)n2c(nc3ccccc32)c1C#N [TCMDC-124485] | -25.7
CN(C)CCNc1nccc(N2CCc3ncnc(Nc4ccc(OCc5cccc(F)c5)c(Cl)c4)c3C2)n1 [TCMDC-135405] | 71.57
Cc1cccc2[nH]c(-c3ccc(-c4cccc(NC(=O)CCc5cnc[nH]5)c4)cc3)nc12 [TCMDC-132153] | 72.28
CN1CCCN(Cc2ccc(-c3cccc(NC(=O)c4ccc(C#N)cc4)c3)cc2)CC1 [TCMDC-132637] | 9.146
Cc1ccc(C(C)C)cc1CON1C(N)=NC(N)=NC1(C)C [TCMDC-131323] | 26.53
O=C(Nc1ccsc1C(=O)NC1CCCCC1)c1ccc(F)cc1 [TCMDC-123789] | -7.21
CCNc1cc(C(=O)N[C@@H](Cc2ccccc2)[C@H](O)CNCCC(C)c2ccccc2)cc(N2CCCC2=O)c1 (some centres unmarked) [TCMDC-141683] | 6.791
O=C(Nc1cccc(-c2ccc(-c3nc4ccccc4[nH]3)cc2)c1)c1cccnc1 [TCMDC-136924] | -5.994

SMILES | % Inhibition [%]
O=C1c2ccc([N+](=O)[O-])cc2C(=O)N1c1ccc2[nH]ncc2c1 [TCMDC-131599] | -5.185
O=S(=O)(NCCN1CCCC1)c1ccc(-c2ccc(CNCc3ccccc3)cc2)cc1F [TCMDC-132236] | 50.96
Cc1cc(N2Cc3ccccc3C2)nc(Nc2ccc(S(=O)(=O)N3CCOCC3)cc2)n1 [TCMDC-134229] | -25.67
O=C(Nc1cccc(CN2CCCN(Cc3ccc(O)cc3)CC2)c1)c1ccc2ccccc2n1 [TCMDC-141860] | 34.74
CCCOc1ccc(OCCCON2C(N)=NC(N)=NC2(C)C)cc1 [TCMDC-131737] | 9.517
CCC(Nc1noc(-c2c(-c3ccccc3)noc2C)n1)c1ccccc1 (centres unmarked) [TCMDC-134200] | 3.321
N#Cc1ccc(N(CC(=O)NCCc2ccc(F)cc2)CC2CC2)c2ccccc12 [TCMDC-135573] | -38.52
CN(C)CC1c2[nH]c3ccccc3c2CCN1C(=O)Nc1ccc(Cl)c(Cl)c1 (centres unmarked) [TCMDC-139004] | 3.866
Cc1ccc(-c2ccc3c(c2)C=C(C(=O)NC2CCN(CCNC(=O)c4cccc(C(F)(F)F)c4)CC2)CCC3)cc1 [TCMDC-141948] | -9.898
Cc1cc(NCCC(=O)NCc2cccc(F)c2)nc(Nc2ccccc2)n1 [TCMDC-134730] | 9.488
c1ccc2c3c([nH]c2c1)C(c1ccc2c(c1)CCO2)N(c1ncnc(N2CCN(CCCN4CCOCC4)CC2)n1)CC3 (centres unmarked) [TCMDC-138517] | 42.57
COc1cc(Br)c(NC(=O)Nc2ccc(C(F)(F)F)c(O[C@@H]3CCN(C)C3)c2)cc1OC [TCMDC-135186] | -75.17
CO/C(=C\C=C\c1cc2cc(Cl)c(Cl)cc2[nH]1)C(=O)NCCCN1CCN(c2cccc(OCC(=O)Nc3cccc(C(=O)c4ccccc4)c3)c2)CC1 [TCMDC-139411] | 32.5
Cc1cc(C(=O)NC2CCN(Cc3ccccc3)CC2)ccc1-c1nc2cc(Cl)c(Cl)cc2[nH]1 [TCMDC-140081] | 10.28
Oc1c(C(Nc2ccccn2)c2ccco2)cc(Cl)c2cccnc12 (stereo not drawn) [TCMDC-125324] | 60.61
Fc1ccc2nc(-c3ccc(-c4ccc(CNCC5CCCO5)cc4)s3)[nH]c2c1 (centres unmarked) [TCMDC-133100] | -65.64
CS(=O)(=O)c1ccccc1CNC(=O)c1ccc(-c2ccc(-c3nc4cc(C(F)(F)F)ccc4[nH]3)s2)cc1 [TCMDC-132507] | 9.09
COc1cc(NC(=O)c2sc(-c3ccc(Cl)cc3)cc2NC(=O)N2CCCC2)ccc1OCCN1CCCC1 [TCMDC-135404] | 71.79
Cc1cccc(Nc2nccc(NCC(O)c3ccc(C(F)(F)F)cc3)n2)c1 (stereo not drawn) [TCMDC-136592] | -12.82
Cc1nc(-c2ccc3c(c2)CCN(CCC2CCC(NC(=O)c4cc5cccc(Cl)c5[nH]4)CC2)CC3)no1 (centres unmarked) [TCMDC-140071] | -33.37
COCCNCc1cccc(-c2ccccc2CN(C(=O)Nc2ccccc2)C2CCN(Cc3ccccc3)CC2)c1 [TCMDC-140579] | 41.2
FC(F)(F)c1cccc(Nc2nc(-n3ccnc3)nc(-n3ccnc3)n2)c1 [TCMDC-123871] | 5.028

SMILES | % Inhibition [%]
CCOc1cc2c(cc1OCC)C(c1cc(OC)c(O)cc1Cl)NCC2 (centres unmarked) [TCMDC-124488] | -19.03
NC1=NC2(CCCCC2)N(Cc2ccc(Cl)c(Cl)c2)C(N)=N1 [TCMDC-136304] | -26.78
COc1ccc(C2C(C(=O)OC3CCCC3)=C(C)NC3=C2C(=O)CCC3)cc1Br (centres unmarked) [TCMDC-124211] | -24.26
Cc1sc2cc(Cl)cc(Cl)c2c1S(=O)(=O)Nc1ccc2nccc(N3CCNCC3)c2c1 [TCMDC-139444] | 54.96
CC(Cc1ccc(NC(=O)c2ccc(CC(C)NCc3ccc(Cl)cc3)cc2)cc1)NCCc1cccc(Cl)c1 (centres unmarked) [TCMDC-139810] | 112.2
COc1ccc(Cc2cnc3nc(N)nc(N)c3c2C)cc1OC [TCMDC-138057] | 6.807
CC(C)C[C@H](NC(=O)c1ccc(OCCN2CCOCC2)cc1)C(=O)N[C@H](/C=N/N1CCNC1=O)CCc1ccccc1 [TCMDC-136156] | 19.17
CCCCCCCc1c(C)[nH]c2ccc(F)cc2c1=O [TCMDC-137269] | 73.68
CCC(CC)n1c(COC)cc2c3c(N)nc(N)nc3ccc21 [TCMDC-137313] | -40.93
O=C(NCCN1CCCC1)c1cccc(-c2ccc(-c3nc4ccccc4[nH]3)cc2)c1 [TCMDC-132324] | -2.761
Cc1cc(Cl)c(S(=O)(=O)NC2CCCC2)cc1OCC(=O)NC1CCCCC1 [TCMDC-124353] | 26.39
CCN(CCCN1CCCCC1)c1nccc(Nc2ccc(Cl)cc2)n1 [TCMDC-137046] | 6.161
N#Cc1ccc(CN2CCC(Oc3ccc(NC(=O)c4cccs4)cc3Cl)C2)cc1 (stereo not drawn) [TCMDC-133962] | 5.438
Cc1cccc(C)c1NC1=NC(=S)N(c2cccc(Cl)c2)C12CCC(C(C)(C)C)CC2 (centres unmarked) [TCMDC-124101] | -11.15
O=C(Nc1ccc(C(F)(F)F)cc1)NC1CCN(c2ccnc3cc(Cl)ccc23)C1 (centres unmarked) [TCMDC-133405] | -22.97
COC(=O)C(NC(=O)c1ccc(-c2ccc(-c3nc4ccccc4[nH]3)s2)cc1)c1ccc(O)cc1 (stereo not drawn) [TCMDC-132371] | -16.97
CS(=O)(=O)c1ccc2nc(-c3cc(-c4ccc(OCCN5CCOCC5)cc4)cnc3N)[nH]c2c1 [TCMDC-133720] | 8.028
CN(CCCN(C)c1cc(NC(=O)c2ccc(F)cc2)ccn1)Cc1cccc(F)c1 [TCMDC-135041] | -7.091
CC(C)(C)c1ccc(OCCCON2C(N)=NC(N)=NC2(C)C)c(C(C)(C)C)c1 [TCMDC-131308] | 56.27
CC(C)c1ccc(OCC(O)CN(CCN2CCOCC2)C(=O)Nc2ccc(Br)cc2)cc1 (centres unmarked) [TCMDC-141492] | -0.3608
N=c1n(Cc2ccccc2)c2ccccc2n1CC(O)c1ccc(Cl)c(Cl)c1 (centres unmarked) [TCMDC-124061] | 50.12
